Records with an inconclusive call do not appear. Values without a mark were called inactive. Active and inactive are the calls of the source. Calls follow the shape of the dose curve; as a rule, active = well fitted cell-killing curve with a large enough effect; inconclusive = small, poorly fitted or top-dose-only effect, or effect the other way; inactive = no such curve, though single readings can be large or run the other way.
system: CASKI; assay: Confirmatory qHTS for gynecologic anti-cancer compounds from libraries of approved drugs and bioactive compounds; conditions: gynecologic cancer cell panel viability, ATPlite luminescence, 48 h; series mostly up to 57.6 µM; activity change, negative = viability loss: at the top concentration; also: nearly all actives have a fitted effect of over 55% in size
Procedure, shortened: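 Cells (1,000/well) plated 16 h, then exposed 48 h at 37 °C to 11 concentrations (1:3) from 57.5 uM to 0.977 nM. Viability by ATPlite luminescence after 15 min; IC50 derived, with HEK 293T used for selectivity index.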
% is scaled to controls: 0 for no effect and ±100 for the full control effect; potency is read from the fitted curve at half-maximal effect.

SMILES	activity change, negative = viability loss [%]	Potency
COc1ccccc1N1CCN(CC(O)COc2cccc3ccccc23)CC1 (configuration not stated)	-4.81	–
COC(C(=O)N1Cc2[nH]nc(NC(=O)c3ccc(N4CCN(C)CC4)cc3)c2C1)c1ccccc1 (configuration not stated)	–	7.69 µM (active)
O=C(c1ccc(F)c(F)c1Nc1ccc(I)cc1F)N1CC(O)([C@@H]2CCCCN2)C1	–	17.2 µM (active)
Cn1c(=O)c(-c2c(Cl)cccc2Cl)cc2cnc(Nc3cccc(C(=O)O)c3)nc21	–	3.06 µM (active)
Cc1cnc(Nc2cccc(CN3CCOCC3)c2)nc1Nc1cccc(S(=O)(=O)NC(C)(C)C)c1	–	15.3 µM (active)
CCc1cccc(CC)c1NC(=O)N1Cc2[nH]nc(NC(=O)c3ccc(N4CCN(C)CC4)cc3)c2C1	–	19.3 µM (active)
Cc1cc(Nc2cc(N3CCN(C)CC3)nc(Sc3ccc(NC(=O)C4CC4)cc3)n2)n[nH]1	-30.6	–
CO[C@@]12[C@H](COC(N)=O)C3=C(C(=O)C(C)=C(N)C3=O)N1C[C@@H]1N[C@@H]12	5.69	–
CCCCc1oc2ccccc2c1C(=O)c1cc(I)c(OCCN(CC)CC)c(I)c1	–	79.4 µM (active)
Cc1c(NC(=O)OCC2COCCN2)cn2ncnc(Nc3ccc4c(cnn4Cc4cccc(F)c4)c3)c12 (configuration not stated)	–	19.3 µM (active)
COc1ccc(-c2cc3nccn3c(Nc3ncccc3C(N)=O)n2)cc1OC	1.41	–
CNC(=O)c1ccccc1Sc1ccc2c(/C=C/c3ccccn3)n[nH]c2c1	–	13.7 µM (active)
CCCCc1oc2ccc(NS(C)(=O)=O)cc2c1C(=O)c1ccc(OCCCN(CCCC)CCCC)cc1	–	27.3 µM (active)
O=C(CCCCCCNC(=O)c1cnc(N(c2ccccc2)c2ccccc2)nc1)NO	–	21.7 µM (active)
FC(F)(F)c1ccc(/C=C/c2nc(COc3ccc(CCCCn4ccnn4)cc3)co2)cc1	–	0.137 µM (active)
CC(C)C[C@H](NC(=O)[C@H](Cc1ccccc1)NC(=O)c1cnccn1)B(O)O	–	0.0343 µM (active)

SMILES	activity change, negative = viability loss [%]	Potency
Cc1cc(C2CCCCC2)n(O)c(=O)c1	–	3.96 µM (active)
Cn1cc(-c2ccc3ncc(Cc4ccc5ncccc5c4)n3n2)cn1	11.8	–
COc1ccc(OC)c(-c2nnc3ccc(-c4ccc(OC)c(O[C@@H]5CCOC5)c4)nn23)c1	-14.3	–
Cc1c(C)n(Cc2ccc(-c3ccccc3C(=O)O)cc2)c2ccc(C(=O)N[C@@H](C)c3ccc([N+](=O)[O-])cc3)cc12	9.23	–
CCCC(Nc1nc(-c2ccc(NC(=O)NCC)c(OC)c2)ncc1C)c1cccnc1 (configuration not stated)	0.638	–
CC(C)[C@@H](CS(=O)(=O)C(C)C)N1C(=O)[C@@](C)(CC(=O)O)C[C@H](c2cccc(Cl)c2)[C@H]1c1ccc(Cl)cc1	10.2	–
CC(C)c1nn(-c2c(Cl)cccc2Cl)c2nc(Cc3ccc(OCCO)cc3)[nH]c(=O)c12	–	0.137 µM (active)
Cc1ccc(C(N)=O)cc1Nc1nccc(-c2cn(C(C)C)c3cnccc23)n1	–	17.2 µM (active)
CN(c1nccc(=O)[nH]1)C1CCN(c2nc3ccccc3n2Cc2ccc(F)cc2)CC1	-4.26	–
CC(=O)c1cnc2ccc(-c3cc(Cl)c(O)c(Cl)c3)nc2c1NC1CCC(CN(C)C)CC1 (configuration not stated)	–	0.559 µM (active)
Nc1nccc(Oc2ccc(NC(=O)c3c[nH]cc(-c4ccc(F)cc4)c3=O)cc2F)c1Cl	–	12.2 µM (active)
Cc1ccc(C(=O)Nc2ccc(Oc3cc4cnn(C)c4cc3-c3cn[nH]c3)c(F)c2)c(=O)n1-c1ccc(F)cc1	-29.1	–
CC[C@]1(O)C[C@H]2CN(CCc3c([nH]c4ccccc34)[C@@](C(=O)OC)(c3cc4c(cc3OC)N(C=O)[C@H]3[C@@](O)(C(=O)OC)[C@H](OC(C)=O)[C@]5(CC)C=CCN6CC[C@]43[C@@H]65)C2)C1	-0.871	–
C#C[C@]1(O)CC[C@H]2[C@@H]3CCC4=CC(=O)CC[C@@H]4[C@H]3CC[C@@]21CC	-2.14	–
CN(C[C@@H]1COCCO1)S(=O)(=O)Nc1ccc2ccc3ncc(-c4cnn(C)c4)cc3c(=O)c2c1	-7.46	–
CCCCN(CCCC)C(=O)CN1C[C@H](c2ccc3c(c2)OCO3)[C@@H](C(=O)O)[C@@H]1c1ccc(OC)cc1	14.2	–
